# In PubChem BioAssay (NCI):
# The panel holds about 83,000 compounds, 20% with a hit somewhere; the sample as a whole holds those more often.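 Step 1: grow cells in 96-well plates. Step 2: add test compound at a single concentration. Step 3: incubate 48 h. Step 4: record percent growth.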 The source made the active and inactive calls. Rule for the calls: active = growth percent below 10; inactive = the rest.
# Tested on: DU-145 prostate
# Assay: NCI-60 one-dose screen, 48 h (100 = growth as untreated, 0 = no growth, -100 = all killed)
# Conditions: 10 µM unless noted
row,Structure (SMILES),growth
1,Cn1cc(-c2cc3nc(-c4cn(C)c5ncccc45)cc(N)n3n2)c2cc(Cl)ccc21,-15% (active)
2,COc1ccc2[nH]cc(-c3cc(N)n4nc(-c5cn(C)c6ccccc56)cc4n3)c2c1,-64.7% (active)
3,COc1ccc(Cc2nn(CC(=O)N/N=C/c3ccc(F)cc3)c(=O)c3c(C)noc23)cc1,40% (inactive)
4,Cc1ccc(NCC(=O)Cn2cc(COc3ccc(C=Nc4cnc5ccccc5c4)cc3)nn2)cc1,119% (inactive)
5,Cc1cccc(NC(=O)CN2CCN(c3ncnc4c3cnn4-c3ccccc3)CC2)c1,96.7% (inactive)
6,Cn1cc(-c2nc(N)nnc2-c2c[nH]c3ccc(F)cc23)c2cc(Br)cnc21,10.1% (inactive)
7,COc1ccc2[nH]cc(-c3nnc(N)nc3-c3cn(C)c4ncc(Br)cc34)c2c1,93% (inactive)
8,COc1ccc(NC(=O)[C@H](C)N)cc1C(=O)Nc1cccc(C2CC(=O)c3c(cc(OC)c(OC)c3OC)O2)c1 (stereo not given in full),86.6% (inactive)
9,CC1(C)CC[C@]2(C(=O)O)CC[C@]3(C)C(=CCC4[C@@]5(C)C[C@@H](O)[C@@H]6OC(c7ccco7)OC[C@@]6(C)C5CC[C@]43C)C2C1 (stereo not given in full),29.1% (inactive)
10,COc1ccc2c(c1)c(/C=N/Nc1ccc3ccccc3n1)cn2C,36.2% (inactive)
11,Cc1ccc(S(=O)(=O)c2nc(S(=O)(=O)c3ccc(C)cc3)c(N3CCN(C)CC3)s2)cc1,52.6% (inactive)
12,COc1cc2c(c(OC)c1OC)C(=O)CC(c1cccc(NC(=O)c3cc(NC(=O)[C@H](C)N)ccc3Cl)c1)O2 (stereo not given in full),36% (inactive)
13,Cc1ccc(C(=O)C(c2c[nH]c3ccccc23)c2c[nH]c3ccccc23)cc1,4.62% (active)

# Tested on: K-562 leukemia
# Assay: as above
# Conditions: 10 µM unless noted
row,Structure (SMILES),growth
1,O=C(c1ccccc1)c1ccc2nc(-c3ccc(F)cc3)[nH]c2c1,20.9% (inactive)
2,CC1(C)CC[C@]2(C(=O)O)CC[C@]3(C)C(=CCC4[C@@]5(C)C[C@@H](O)[C@@H]6OC(c7ccc(F)cc7)OC[C@@]6(C)C5CC[C@]43C)C2C1 (stereo not given in full),14.9% (inactive)
3,N/C(=N\c1nc2ccccc2s1)NC(=O)Nc1ccc(Cl)cc1Cl,9.51% (active)
4,CCCCSc1nc(Nc2ccc(S(N)(=O)=O)cc2)c(C#N)c(-c2cc(OC)c(OC)c(OC)c2)n1,3.62% (active)
5,O=C(COc1ccc2c(c1)CCCC(=O)N2)NCc1ccccc1,43.4% (inactive)
6,Nc1nc(-c2ccccc2)c(N=Nc2ccc([N+](=O)[O-])cc2Cl)s1,67.3% (inactive)
7,CC1(C)CC[C@]2(C(=O)O)CC[C@]3(C)C(=CCC4[C@@]5(C)C[C@@H](O)[C@@H]6OC(c7cccc(Br)c7)OC[C@@]6(C)C5CC[C@]43C)C2C1 (stereo not given in full),16% (inactive)
8,C#CCOc1ccc(/C=N/Nc2nc(-c3cc4cc(OC)ccc4oc3=O)cs2)cc1OC,34.7% (inactive)
9,COc1cc2oc(-c3cccc(C(=O)Nc4ccc(Cl)cc4)c3)cc(=O)c2c(OCC(=O)N[C@@H](Cc2ccccc2)C(=O)O)c1OC,96.5% (inactive)
10,Cn1cc(-c2cc3nc(-c4c[nH]c5ccc(Cl)cc45)cc(N)n3n2)c2ccccc21,1.64% (active)
11,C#C[C@]1(O)CC[C@H]2[C@@H]3CC=C4c5sc(-c6ccc([N+](=O)[O-])cc6)nc5CC[C@]4(C)[C@H]3CC[C@@]21C,5.27% (active)
12,O=C(CSc1nc2ccccc2c(=O)[nH]1)NCCN1CCCCC1,98.9% (inactive)
13,C#CCOc1cc(N(CC)CC)ccc1C(C(=O)NC(C)(C)C)N(C(=O)C1CCc2cc(F)ccc2O1)c1ccc(F)c(Cl)c1 (stereo not given),35.7% (inactive)
14,O=c1oc2ccccc2cc1-c1csc(N2N=C(c3ccccc3)CC2c2ccc(N3CCOCC3)cc2)n1 (stereo not given),107% (inactive)
15,Cn1cc(-c2cc(N)n3nc(-c4cn(C)c5ncccc45)cc3n2)c2cccnc21,5.55% (active)
16,COc1ccc(-c2ccnc(SCc3cc4cc(OC)ccc4[nH]c3=O)n2)cc1,4.74% (active)
17,CCOc1ccc(-c2c(C#N)c(-c3ccc(Cl)cc3)nc3n[nH]c(-c4ccc(Cl)cc4)c23)cc1OC,9.47% (active)
18,CN(C)c1ccnc(NCCCSC(c2ccccc2)(c2ccccc2)c2ccccc2)c1,-36.6% (active)
19,O=C(Cn1c(/C=C/c2ccccc2)nc2ccccc2c1=O)Nc1ccccc1,93.2% (inactive)

row,Structure (SMILES),growth
1,O=C(O)c1cccc(-c2ccc(/C=N/NC(=O)c3[nH]c4ccc(Br)cc4c3-c3ccccc3)s2)c1,19.8% (inactive)
2,C#CCOc1cc(N(CC)CC)ccc1C(C(=O)NC(C)(C)C)N(C(=O)C1CCc2cc(F)ccc2O1)c1cc(C)cc(C)c1 (stereo not given),16.4% (inactive)
3,COc1cc2c(c(OC)c1OC)C(=O)CC(c1cccc(NC(=O)c3cc(NC(=O)[C@@H](N)CO)ccc3C)c1)O2 (stereo not given in full),91.4% (inactive)
4,C#CCOc1ccc(/C=N/Nc2nc(-c3ccc(F)cc3)cs2)cc1OC,25% (inactive)
5,Cc1cc2c(cc1Cl)C(=O)/C(=C/c1ccc(F)cc1)O2,77.6% (inactive)
6,Cn1cc(-c2cc3nc(-c4cn(C)c5ncccc45)cc(N)n3n2)c2cc(Cl)ccc21,-51.3% (active)
7,COc1ccc2[nH]cc(-c3cc(N)n4nc(-c5cn(C)c6ccccc56)cc4n3)c2c1,4.69% (active)
8,COc1ccc(Cc2nn(CC(=O)N/N=C/c3ccc(F)cc3)c(=O)c3c(C)noc23)cc1,70.1% (inactive)
9,Cc1ccc(NCC(=O)Cn2cc(COc3ccc(C=Nc4cnc5ccccc5c4)cc3)nn2)cc1,102% (inactive)
10,Cc1cccc(NC(=O)CN2CCN(c3ncnc4c3cnn4-c3ccccc3)CC2)c1,67.5% (inactive)
11,Cn1cc(-c2nc(N)nnc2-c2c[nH]c3ccc(F)cc23)c2cc(Br)cnc21,5.23% (active)
12,COc1ccc2[nH]cc(-c3nnc(N)nc3-c3cn(C)c4ncc(Br)cc34)c2c1,52.5% (inactive)
13,COc1ccc(NC(=O)[C@H](C)N)cc1C(=O)Nc1cccc(C2CC(=O)c3c(cc(OC)c(OC)c3OC)O2)c1 (stereo not given in full),75.8% (inactive)
14,CC1(C)CC[C@]2(C(=O)O)CC[C@]3(C)C(=CCC4[C@@]5(C)C[C@@H](O)[C@@H]6OC(c7ccco7)OC[C@@]6(C)C5CC[C@]43C)C2C1 (stereo not given in full),21.2% (inactive)
15,COc1ccc2c(c1)c(/C=N/Nc1ccc3ccccc3n1)cn2C,-40.1% (active)
16,Cc1ccc(S(=O)(=O)c2nc(S(=O)(=O)c3ccc(C)cc3)c(N3CCN(C)CC3)s2)cc1,15.7% (inactive)
17,COc1cc2c(c(OC)c1OC)C(=O)CC(c1cccc(NC(=O)c3cc(NC(=O)[C@H](C)N)ccc3Cl)c1)O2 (stereo not given in full),9.72% (active)
18,Cc1ccc(C(=O)C(c2c[nH]c3ccccc23)c2c[nH]c3ccccc23)cc1,5.78% (active)
